From PubChem BioAssay (NCI)
The panel holds about 79,000 compounds, 15% with a hit somewhere; the sample as a whole holds those more often. Values without a mark were called inactive. Activity calls are given as the source filed them. Cut-off read from the data, not from the text of the source: active = growth inhibition above about 70%; inactive = the rest. Where a SMILES comes first, the peptide text is derived from it. [ ]: non-standard residue; d: D form. The star is where a group is joined. Cbz = O=C(OCc1ccccc1)*; Nva = CCC[CH](N)C(=O)O

Tests used:
[1] = NCI Yeast Anticancer Drug Screen. Data for the rad50 strain (AID 155);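 note: 0% = growth of vehicle-only cultures of the same strain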; conditions: S. cerevisiae rad50 strain growth inhibition; at 50.0 µM; stronger effect = higher value
Procedure, shortened: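 Relative growth inhibition (compound vs vehicle) was measured in yeast with a defined repair-gene alteration.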

[2] = NCI Yeast Anticancer Drug Screen. Data for the mec2-1 strain (AID 157); conditions: S. cerevisiae mec2-1 strain, at 50.0 µM, stronger effect = higher value
Procedure, shortened: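 Each compound was tested on mec2-1 yeast, a strain altered in DNA damage repair or cell cycle control. Growth inhibition is reported relative to vehicle.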

[3] = NCI Yeast Anticancer Drug Screen. Data for the sgs1 mgt1 strain (AID 161);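 note: 0% = growth of cultures given vehicle only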; conditions: S. cerevisiae sgs1 mgt1 strain, at 50.0 µM, stronger effect = higher value
Procedure, shortened: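 Inhibition of yeast growth, normalised to vehicle-treated controls, is reported for a strain bearing genetic alterations in DNA damage repair.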

[4] = NCI Yeast Anticancer Drug Screen. Data for the cln2 rad14 strain (AID 165);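 note: 0% = growth equal to vehicle treated cultures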; conditions: S. cerevisiae cln2 rad14 strain, at 50.0 µM, stronger effect = higher value
Procedure, shortened: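 Test compounds were added to cln2 rad14 yeast cultures; inhibition of growth was then determined by comparison with vehicle treatment.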

[5] = NCI Yeast Anticancer Drug Screen. Data for the bub3 strain (AID 167); conditions: S. cerevisiae bub3 mutant strain, at 50.0 µM, stronger effect = higher value
Procedure, shortened: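 Screening used yeast with an engineered genetic alteration affecting cell cycle control. Compound-exposed cultures were compared with vehicle cultures, and reduced growth was taken as inhibition.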

[6] = NCI Yeast Anticancer Drug Screen. Data for the mlh1 rad18 strain (AID 175); conditions: S. cerevisiae mlh1 rad18 strain growth inhibition; at 50.0 µM; stronger effect = higher value
Procedure, shortened: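 Inhibition values reflect reduced growth of mutant yeast versus vehicle-treated controls following compound exposure; the mutations affect DNA damage repair.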

| Compound | growth inhibition [1] | growth inhibition [2] [%] | growth inhibition [3] | growth inhibition [4] [%] | growth inhibition [5] | growth inhibition [6] |
| --- | --- | --- | --- | --- | --- | --- |
| O=C1Nc2ccc3c4c(ccc1c24)CC3 | 10.3% | -0.8 | -0.3% | -6.1 | 10.7% | 16.8% |
| CC(=O)Cc1ccc(Cl)cc1[N+](=O)[O-] | -14.8% | 5.95 | -8.5% | -24.3 | -9.7% | 1.9% |
| COC(=O)CCC(=O)c1ccc2c(c1)CC1(C2)Cc2ccc(C(=O)CCC(=O)OC)cc2C1 | -1.45% | -30.6 | -22.4% | 5.35 | -20.1% | 2.9% |
| N#CC(C#N)=Cn1c(=S)[nH]c2ccc([N+](=O)[O-])cc21 | -13.4% | -19.6 | 2.75% | 20.8 | -9% | -4.55% |
| CCCCC/C(C)=C\CBr | -7.65% | -2.65 | -7.1% | -22.9 | -10.6% | -3% |
| CCOC(=O)C1CC1C#N (centres undefined) | 3.4% | -11.9 | 9% | 13.9 | 9.95% | 7.75% |
| COc1ccc(C(=O)C(C)(c2nc3n(c2O)C(=N)N=N3)c2nc3n(c2O)C(=N)N=N3)cc1 (centres undefined) | -8.8% | 4.45 | 0.75% | -8.85 | 5.8% | -7.95% |
| Cc1cc(N)ccc1N=Nc1cc(S(=O)(=O)O)c2cccc(S(=O)(=O)O)c2c1 | -4.4% | 22.1 | -2.65% | 3.95 | 8.85% | -4.55% |
| Cc1cc(-c2ccc([NH2+][B-](F)(F)F)c(C)c2)ccc1[NH2+][B-](F)(F)F | -9.15% | -3.15 | -11.6% | -58.6 | 3.45% | -11.2% |
| CCc1ccc(N=Nc2c(F)c(F)c(N(C)C)c(F)c2F)cc1 | -2.4% | 7.7 | 6.85% | 4.1 | 1.05% | -1.25% |
| Clc1cnc(/N=C/c2ccc(/C=N/c3ncc(Cl)cc3Cl)cc2)c(Cl)c1 | 13% | -21.8 | 6.05% | 10 | -5.8% | 16.4% |
| CCN(CC)CCCC(C)Nc1ccnc2c(Cl)cccc12 (centres undefined) | 15.7% | 14.3 | 22.4% | 22.6 | 5.2% | 2.4% |
| CN(C)c1nc(OC2C(C(O)CO)OC3OC(C)(C)OC32)nc(N(C)C)n1 (centres undefined) | 31.1% | -11.7 | 6.15% | 18 | -1.05% | -0.65% |
| c1ccc2nc(N3CCCC3)c(N3CCCC3)nc2c1 | -8.75% | -12.6 | -10.7% | -21.4 | 57.8% | -4.85% |
| OCC(CCl)(CCl)CCl | 31% | 18.1 | 10.8% | 7.45 | 18.2% | 41% |
| Cc1cc2c(cc1C)[n+](=O)c(C(=O)C/C(=N/OCCCc1ccccc1)C(=O)Nc1cc(Cl)ccc1Cl)c(C)n2[O-] | -35.1% | 1.8 | -7.2% | 19.2 | 9.1% | -10.3% |
| CC(C)NC(=O)OCc1c(COC(=O)NC(C)C)c(S(=O)c2ccccc2)n2c1CCC2 (centres undefined) | 12.6% | 5.3 | 9.05% | -27.1 | 18.6% | -6.4% |
| CNc1nc(SCc2ccccc2)c2ncn(C3OC(CO)C(O)C3O)c2n1 (centres undefined) | 11.3% | 4.8 | 16.9% | 19.9 | 4.95% | 17.9% |
| O=[N+]([O-])C[C@@]12O[C@]3(O)C4C5CC(C6C5C3C61)C42 (some centres undefined) | 6.35% | 10.5 | 15.3% | 2.7 | 1.2% | 8.05% |
| CN1CCC(Cl)(C(=O)c2ccccc2)CC1 | 26.2% | 4.35 | 25.6% | -9.5 | 5% | 8.25% |

| Compound | growth inhibition [1] | growth inhibition [2] [%] | growth inhibition [3] | growth inhibition [4] [%] | growth inhibition [5] | growth inhibition [6] |
| --- | --- | --- | --- | --- | --- | --- |
| CC(C)OC(=O)Nc1cccc(NC(=O)OCCCl)c1 | 7.1% | -3.65 | 9.15% | -9.85 | -8.8% | -7.1% |
| ClC(Cl)(Cl)C(c1ccc(Br)cc1)c1ccc(Br)cc1 | -18.1% | -29.5 | 1.15% | -43.3 | 16.8% | -0.25% |
| Nc1cc2c3c(cccc3c1Br)C(=O)NC2=O | 85.2% (active) | 14.6 | 35.5% | 12.1 | 15.3% | 15.8% |
| COc1ccc(-c2cc(C(=O)Nc3cccc(C(F)(F)F)c3)[nH]c(=S)n2)cc1 | -26.2% | -7.95 | -42% | 19.3 | -14.1% | -20.9% |
| CCCC(NC(=O)OCc1ccccc1)C(=O)NC(C(=O)O)C(C)CC (centres undefined) (Cbz-[Nva]-Ile-OH; configuration not given here) | 26.3% | 12.4 | 2.75% | 29.1 | 4.55% | 9.6% |
| Clc1ccc(-c2ncc(-c3ccccc3)o2)cc1 | 20.8% | -13.7 | -6.75% | 4.2 | 33.6% | -9.9% |
| NCCCNCCS | 19.6% | 1.5 | 22.6% | 18.3 | 2.5% | 17.1% |
| CSc1ccc(NC(=O)Nc2cc(C)ccc2Cl)cc1 | -2.05% | 23 | 25.9% | -4.05 | 41.1% | 19.6% |
| CCN(Cc1ccc(CN(CC)C(=O)c2sc3ccccc3c2Cl)cc1)C(=O)c1sc2ccccc2c1Cl | -3.5% | -19.6 | -7.35% | -1.4 | -11.4% | -4.55% |
| CSc1ncnc2c1ccn2C1OC(COP(=O)(O)O)C(O)C1O (centres undefined) | 21.8% | -1.35 | -3.4% | -2.45 | -37% | -2.15% |
| CCCCCCCC[n+]1cccc(C#N)c1 | 12.7% | 23.6 | 21.4% | 16.7 | 36% | 19.1% |
| CC12CCC3C(CCC4CCCCC43C)C1CC/C2=N\O (centres undefined) | 90.2% (active) | 45.6 | 79.8% (active) | 39.8 | 85.5% (active) | 96.5% (active) |
| CN(N=O)C(=O)NCc1ccc(Cl)cc1 | -0.1% | 15.8 | 17.6% | 12.4 | 8.05% | 1.15% |
| S=C(NCc1ccccc1)Nc1ncn[nH]1 | 5.1% | 0.25 | -5.8% | -22.9 | 3.55% | 3.8% |
| CCCc1n[nH]c(=S)n1N1C(=S)NC(C)(C)C=C1C | -1.8% | -2 | 18.1% | -10.8 | 4.1% | 17.2% |
| CCC1(CC)C(=O)OC(=O)C1(CC)CC | -6.05% | 6.7 | 2.8% | -8.2 | -10.9% | -10.4% |
| COc1c(C)c(C)c(OC(C)=O)c(C)c1Br | -10.2% | -4.9 | -1.95% | -3.1 | -2.1% | -9.3% |
| O=[N+]([O-])c1cc(Cl)cc2c1nc(NCCCO)c1ccccc12 | -0.8% | 7.35 | -0.3% | -7.95 | -7.65% | 27.9% |
| [N-]=[N+]=CC(=O)c1cc(-c2ccccc2)nc2c(-c3ccccc3)cccc12 | 55.8% | 18.8 | 54% | 31.8 | 62.8% | 59.1% |
